Shown are actives, neighbours in structure and some others; about 1.4% of the full set was active somewhere.
uPA generation: inhibitors of cell surface uPA generation; cell surface uPA generation assay, qHTS; Potency, µM (titrated, usually from 38.3 µM), for inactives: at the highest dose activity change, negative = inhibition, usual class: inhibitors; 0.31% of 330,000 active; AID 540303; active means well fitted inhibition curve with a large enough effect; inconclusive means small, poorly fitted or top-dose-only effect; inactive means no such curve, though single readings can be large or run the other way; tested in mouse RAW 264.7 cells; further: potency means the concentration at half of the fitted maximal effect; on the % scale 0 is the no-effect control and ±100 the full control effect; nearly all actives have a fitted effect of over 55% in size
KCNH2 3.1 block: KCNH2 3.1 (human) potassium channel inhibition; activity change, % (tested at about 1.8 µM); U2OS KCNH2 3.1, thallium flux FluxOr; active compounds read low; AID 720553; 0.95% of 340,000 active;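 active means maximum activity change below -70%; inconclusive means maximum activity change from -70% to -50%; inactive means maximum activity change above -50%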;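 further: thallium influx rate constant from kinetic fluorescence after stimulation buffer; on the % scale 0 is the no-effect control and ±100 the full control effect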
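Steps: virus added to U2OS suspension (4 h, RT, dark); medium with 10% FBS added, cells plated, 37 C overnight; FluxOr/Red40 loading buffer 45 min RT; stimulation buffer, 2 min kinetic read; rate constant normalized.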
Mm-Cpn inhibitor: inhibitors of Methanococcus maripaludis chaperonin TRiC (MmCpn) | purified Mm-Cpn ATPase, ADP Transcreener TR-FRET | Potency, µM (titrated, usually from 76.9 µM), for the others: at the highest dose activity, negative = inhibition, usual class: inhibitors | 0.031% of 330,000 active | AID 504842; further: potency means the concentration at half of the fitted maximal effect; on the % scale 0 is the no-effect control and ±100 the full control effect; nearly all actives have a fitted effect of over 80% in size
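Purified archaeal Mm-CPN (25nM final) preincubated 10 min at 37degC with compound, then 10uM ATP for 30 min at 37degC; ADP measured by HTRF Transcreener TR-FRET; buffer 30 mM TRIS pH 7.4, 100mM KCl, 5mM MgCl2, 1mM DTT.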
S-ASM inh: human S-ASM enzyme inhibition; P17405; placental ASM, HMU-PC fluorogenic substrate, 60 min; Potency, µM (series often up to 57.5 µM), without a hit: at the highest dose activity change, negative = inhibition, usual class: inhibitors; 0.006% of 340,000 active; AID 504937; further: potency means the concentration at half of the fitted maximal effect
Target sequence (P17405 47-631 limits assumed): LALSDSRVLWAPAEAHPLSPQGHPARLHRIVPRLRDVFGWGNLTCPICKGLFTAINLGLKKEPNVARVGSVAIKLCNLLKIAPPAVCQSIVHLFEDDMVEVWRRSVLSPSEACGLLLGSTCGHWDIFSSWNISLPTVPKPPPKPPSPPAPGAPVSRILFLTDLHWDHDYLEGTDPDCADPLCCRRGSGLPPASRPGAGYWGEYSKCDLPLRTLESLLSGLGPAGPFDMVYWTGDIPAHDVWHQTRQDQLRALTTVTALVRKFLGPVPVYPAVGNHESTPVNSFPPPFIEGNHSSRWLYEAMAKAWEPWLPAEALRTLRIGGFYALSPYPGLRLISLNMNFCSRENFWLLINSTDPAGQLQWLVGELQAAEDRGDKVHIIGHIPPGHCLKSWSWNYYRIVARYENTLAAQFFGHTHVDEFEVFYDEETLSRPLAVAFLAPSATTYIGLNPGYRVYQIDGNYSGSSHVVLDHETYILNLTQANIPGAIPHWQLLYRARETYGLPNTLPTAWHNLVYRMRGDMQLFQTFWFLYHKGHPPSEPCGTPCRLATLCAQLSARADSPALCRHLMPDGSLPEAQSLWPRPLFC
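Fluorogenic HMU-PC substrate (9 uM final) is turned over by placental ASM in 60 min at 37 C after a 10 min compound preincubation. Reaction ended by alkaline stop (pH 10), with fluorescence read at 386/447 nm.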
p53 reactivation: re-activators of mutant p53; H1299 p53-A138V BP100-luciferase reporter, luminescence, 24 h; Potency, µM (doses to about 92.2 µM), without a hit: top-dose activity change, positive = activation, hits mostly activators; 0.063% of 320,000 active; AID 504706; further: potency means the concentration at half of the fitted maximal effect; % of control where 0% means no effect; nearly all actives have a fitted effect of over 45% in size
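p53-null H1299 cells stably carrying temperature-sensitive p53-A138V and a BP100-luciferase reporter were pinned with compounds (4-point, 1:5 series) and held 24 hrs at 37 deg C. Luminescence was read 10 min after detection reagent.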
hERG WT inh: inhibitors of human wildtype KCNH2 potassium channel. U2OS, BacMam KCNH2, thallium flux FluxOr; active compounds read low. activity change, % at 1.84 µM. Q12809. 0.37% of 340,000 active;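 active means maximum activity change below -70%; inconclusive means maximum activity change between -70% and -50%; inactive means maximum activity change above -50%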; further: on the % scale 0 is the no-effect control and ±100 the full control effect
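U2OS cells were transduced with wild-type KCNH2 virus (2.03 x 10^8 / mL) for 4 h at room temperature, then cultured overnight at 37 C. Thallium flux was read with FluxOr dye. Rate constants were normalized to DMSO controls.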
Numbers without * were called inactive. Unless noted, the call rests on the fitted dose curve; in most records, active means well fitted curve in the direction sought with a large enough effect; inconclusive means small, poorly fitted or top-dose-only effect, or another doubt; inactive means no such curve, though single readings can be large; an effect the other way counts as inactive or inconclusive.

For O=C(NC(=S)N(CCc1ccccc1)CCc1ccccc1)c1ccco1 the results were uPA generation -3.1%, KCNH2 3.1 block 14.4, Mm-Cpn inhibitor 2.4%, S-ASM inh -3.0%, p53 reactivation inconclusive and hERG WT inh -123.1*.
Screening Cc1cc(C)n2nc(C(=O)OCC(=O)c3ccc(F)cc3)nc2n1 returned uPA generation -7.9%, KCNH2 3.1 block -2.5, Mm-Cpn inhibitor 0.6%, S-ASM inh -2.7%, p53 reactivation 20.4% and hERG WT inh 1.7.
For COc1ccc(C)cc1S(=O)(=O)N1c2ccc(C)cc2C2CN(C)CCC21 (stereo not given) the results were uPA generation 0.0%, KCNH2 3.1 block -2.3, Mm-Cpn inhibitor 0.3%, S-ASM inh 3.1%, p53 reactivation -10.1% and hERG WT inh 11.7.
For C/C(=N\NC(=O)c1ccc(O)cc1)c1cccc(NC(=O)c2ccccc2C)c1 the results were uPA generation 10µM*, KCNH2 3.1 block 10.4, Mm-Cpn inhibitor -2.6%, S-ASM inh -0.2%, p53 reactivation 18.3% and hERG WT inh -4.0.
For CCc1ccc(-c2nc(CN3CCC(C(=O)NCc4ccc(F)cc4)CC3)c(C)o2)cc1 the results were uPA generation 1.6%, KCNH2 3.1 block -107.1*, Mm-Cpn inhibitor -2.6%, S-ASM inh -8.8%, p53 reactivation -41.6% and hERG WT inh inconclusive.
CCN1CCN(C(=O)/C(=C/c2cccs2)NC(=O)c2ccc(C)c(C)c2)CC1 was read as uPA generation -5.4%, KCNH2 3.1 block 12.0, Mm-Cpn inhibitor -1.6%, S-ASM inh 0.1%, p53 reactivation 12.8% and hERG WT inh -100.2*.
For CN1CCN(C(=O)CCn2c(=S)[nH]c3ccccc3c2=O)CC1 the results were KCNH2 3.1 block -5.7 and hERG WT inh -13.1.
For C#CCOCCOCCOCCNc1nc(N2CCN(C(=O)CCCCCCCCCCNC(=O)[C@H]([C@@H](C)CC)n3cc(CCCCCN)nn3)CC2)nc(N2CCN(C(=O)CCCCCCCCCCNC(=O)[C@H](CCCCN)n3cc(CCCC(=O)O)nn3)CC2)n1 the results were uPA generation -16.4%, KCNH2 3.1 block -2.5, Mm-Cpn inhibitor 2.6%, S-ASM inh -9.1%, p53 reactivation 10.6% and hERG WT inh -10.8.
CC1=NNC(=O)C1CCC(=O)N/N=C/c1ccccc1 (stereo not given) was read as uPA generation 1.1%, KCNH2 3.1 block 19.2, Mm-Cpn inhibitor 0.4%, S-ASM inh 3.3%, p53 reactivation 0.0% and hERG WT inh -0.5.
`CCCn1c(N)c(C(=O)CN2CCN(S(=O)(=O)c3cccc(Cl)c3)CC2)c(=O)[nH]c1=O` gave uPA generation 4.7%, KCNH2 3.1 block -72.6*, Mm-Cpn inhibitor -2.3%, S-ASM inh -0.8%, p53 reactivation -1.8% and hERG WT inh inconclusive.
`O=C(Nc1ccc(NC(=O)c2cc3ccccc3o2)cc1)c1ccco1` gave uPA generation 1.5%, KCNH2 3.1 block -75.0*, Mm-Cpn inhibitor -7.0%, S-ASM inh -1.4%, p53 reactivation 8.3% and hERG WT inh -9.4.
For CCOc1ccc2c(c1)C(=NNC(=O)c1ccncc1)c1cc(OCC)ccc1-2 the results were uPA generation -3.9%, KCNH2 3.1 block 0.2, Mm-Cpn inhibitor -1.3%, S-ASM inh -5.7%, p53 reactivation 39.8µM* and hERG WT inh -9.0.
Cc1cccc(C(=O)NC2CC3CCCC(C2)N3S(=O)(=O)c2ccccc2)c1 (stereo not given) was read as uPA generation -10.1%, KCNH2 3.1 block -72.3*, Mm-Cpn inhibitor 0.7%, S-ASM inh -0.2%, p53 reactivation 2.8% and hERG WT inh inconclusive.
`COc1ccc(C(=O)N/N=C/c2ccc(OC)c(COc3ccc(F)cc3F)c2)cc1` gave uPA generation 0.7%, KCNH2 3.1 block 0.9, Mm-Cpn inhibitor -3.7%, S-ASM inh -22.9%, p53 reactivation -17.6% and hERG WT inh -19.5.
O=C(O)COc1ccc(NC(=O)c2ccc3c(c2)C(=O)N(CC2CCCO2)C3=O)cc1 (stereo not given) was read as KCNH2 3.1 block -1.7 and hERG WT inh 13.8.
CCc1ccc(-c2nc(CN3CCC(C(=O)NCCN(CC)c4ccccc4)CC3)c(C)o2)cc1 was read as uPA generation -3.8%, KCNH2 3.1 block -112.4*, Mm-Cpn inhibitor 2.9%, S-ASM inh -1.6%, p53 reactivation -56.0% and hERG WT inh -31.7.
For N=c1n(CCN2CCCC2)c2ccccc2n1CC(O)c1ccc(Cl)c(Cl)c1 (stereo not given) the results were uPA generation inconclusive, KCNH2 3.1 block -84.3*, Mm-Cpn inhibitor 3.6%, S-ASM inh 2.4% and p53 reactivation -10.3%.
Screening CCOC(=O)Cc1csc(NC(=O)CCCN2C(=O)c3ccccc3C2=O)n1 returned KCNH2 3.1 block -6.8, Mm-Cpn inhibitor -0.2%, S-ASM inh -1.5%, p53 reactivation -2.4% and hERG WT inh -2.4.
`CC/C=C/C(=O)N1CC2(CC(c3cccc(NC(=O)COc4ccc(Cl)cc4)c3)=NO2)C[C@H]1C(N)=O` (stereo not given in full) gave uPA generation -3.0%, KCNH2 3.1 block -71.1*, Mm-Cpn inhibitor 2.7%, S-ASM inh -16.1%, p53 reactivation 6.7% and hERG WT inh -42.3.
Screening CCN1CCN(c2ccc(S(=O)(=O)N3CCCCC3)cc2NC(=O)COc2ccc(Cl)cc2)CC1 returned uPA generation 1.5%, KCNH2 3.1 block inconclusive, Mm-Cpn inhibitor -0.4%, p53 reactivation -4.3% and hERG WT inh -21.3.
`CCNS(=O)(=O)c1ccc(NC(=O)Cn2nc(C(F)(F)F)cc2C)cc1` gave uPA generation 7.7%, KCNH2 3.1 block 5.0, Mm-Cpn inhibitor 0.4%, S-ASM inh -1.4%, p53 reactivation -18.9% and hERG WT inh -2.6.
CCOC(=O)/C=C/C(=O)OCC(=O)N1CCN(C(=O)c2ccco2)CC1 was read as uPA generation 7.94µM*, KCNH2 3.1 block 7.1, Mm-Cpn inhibitor 0.3%, S-ASM inh -0.1%, p53 reactivation -34.6% and hERG WT inh -23.4.
`CCn1c2c(c(=N)c3c1CCC3)CCC2` gave uPA generation 8.8%, KCNH2 3.1 block -88.4*, Mm-Cpn inhibitor -1.1%, S-ASM inh 0.7%, p53 reactivation 0.1% and hERG WT inh 0.5.
O=C(CCCN1C(=O)/C(=C\c2ccccc2)SC1=S)Nc1ccc(O)cc1C(=O)O was read as uPA generation -3.2%, KCNH2 3.1 block -115.6*, Mm-Cpn inhibitor -4.4%, S-ASM inh 1.3%, p53 reactivation 23.8% and hERG WT inh 1.6.
Screening CCC/C=C/c1ccc(CN2C(C)C(=O)N(Cc3cn(CC4CCCCC4)nn3)CCS2(=O)=O)cc1 (stereo not given) returned KCNH2 3.1 block -12.6 and hERG WT inh -6.4.
`CCOc1ccc(Br)cc1C1=NN(C(C)=O)C(c2ccc([N+](=O)[O-])s2)O1` (stereo not given) gave uPA generation 6.31µM*, KCNH2 3.1 block 8.9, Mm-Cpn inhibitor -2.2%, S-ASM inh -6.4%, p53 reactivation -15.7% and hERG WT inh 0.8.

Screens: PubChem BioAssay, National Center for Advancing Translational Sciences (NCATS)
